# Assay results from PubChem BioAssay (NCATS).
# Results filed as inconclusive are left out. Entries that show only a call come without a potency. The source made the active and inactive calls. Unless noted, calls come from the whole dose curve; as a rule, active = well fitted curve in the direction sought with a large enough effect; inconclusive = small, poorly fitted or top-dose-only effect, or another doubt; inactive = no such curve, though single readings can be large; an effect the other way counts as inactive or inconclusive.
# Key:
# [1] = AP1 Signaling Pathway (AID 357; active = well fitted curve in either direction with a large enough effect, not every such curve was filed as active;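 note: ME-180 reporter cells stimulated with EGF at its EC50 level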); conditions: ME-180 AP-1-bla reporter, EGF-induced, beta-lactamase ratio, 5 h; at 38 µM (top of the series)
# Outline: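 Cells are seeded overnight, exposed to compound titrations and an EC50 level of EGF for 5 hours at 37 °C, then loaded with CCF4 dye for 2.5 hours. Beta-lactamase activity under the AP-1 element is read as a blue/green ratio.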
# [2] = target: Cytochrome P450 1A2 (Homo sapiens) (UniProt P05177); assay: p450-cyp1a2 (AID 410; calls by dose curve)
# Sequence of Cytochrome P450 1A2 (Homo sapiens) (P05177 whole entry, looked up): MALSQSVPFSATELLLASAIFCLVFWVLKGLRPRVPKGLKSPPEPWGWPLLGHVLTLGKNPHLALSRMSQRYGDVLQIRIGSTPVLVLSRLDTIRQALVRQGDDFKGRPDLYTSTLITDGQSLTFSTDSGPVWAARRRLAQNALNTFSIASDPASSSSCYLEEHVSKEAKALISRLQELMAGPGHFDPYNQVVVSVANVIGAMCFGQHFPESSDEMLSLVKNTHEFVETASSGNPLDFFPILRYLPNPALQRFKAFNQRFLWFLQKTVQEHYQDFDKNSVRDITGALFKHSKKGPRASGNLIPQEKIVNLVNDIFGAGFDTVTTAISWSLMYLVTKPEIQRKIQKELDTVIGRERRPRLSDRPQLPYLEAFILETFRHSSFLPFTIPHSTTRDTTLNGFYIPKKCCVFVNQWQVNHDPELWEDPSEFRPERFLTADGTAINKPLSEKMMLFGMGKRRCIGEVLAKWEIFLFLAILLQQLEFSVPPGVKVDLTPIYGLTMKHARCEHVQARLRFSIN
# Outline: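 Luminescent readout of luciferin formed from Luciferin-ME by human CYP1A2; data normalized against complete inhibition by 57 uM furafylline. Enzyme 20nM, substrate 100uM at Km, 100mM KPO4 buffer, 60 min reaction at room temperature.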
# [3] = NFAT Signaling Pathway (AID 444; active = well fitted curve in either direction with a large enough effect, not every such curve was filed as active;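 note: carbachol stimulus at about its EC50 of 1 µM final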); conditions: Jurkat NFAT-bla M1, carbachol, beta-lactamase ratio, 5 h; at 38 µM (top of the series)
# Outline: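 Jurkat cells carrying an NFAT-driven β-lactamase reporter and co-transfected muscarinic M1 receptor were treated with compound plus carbachol (1 uM final, an EC50 level) for 5 h at 37 °C. CCF4 loading followed for 1 h at RT; 460/530 nm ratio gave %activity.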
# [4] = Stat Signaling Pathway (AID 446; active = well fitted curve in either direction with a large enough effect, not every such curve was filed as active;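 note: ME-180 cervical cancer cells given 40 pM IL-6 alongside compound; SIE-controlled beta-lactamase reporter measured as 460/530 nm FRET emission ratio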); conditions: ME-180 SIE beta-lactamase reporter, IL-6 stimulated, 5 h; at 38 µM (top of the series)
# Outline: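 Screening format detects activators and inhibitors alike: ME-180 SIE-bla cells stimulated at 40 pM IL-6 for 5 hrs with compound, then dual-emission beta-lactamase read at 405 nm excitation.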
# [5] = target: Glucocorticoid receptor (Homo sapiens) (UniProt P04150); assay: GR-GFP Redistribution (AID 450;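 active = compounds whose dose series gives a full or clear partial fitted curve of increased nuclear translocation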; note: potency is the fitted concentration of half-maximal effect); conditions: U2OS GR-GFP nuclear translocation, laser cytometry, 2 h
# Sequence of Glucocorticoid receptor (Homo sapiens) (P04150 whole entry, looked up, the tested form may be a part): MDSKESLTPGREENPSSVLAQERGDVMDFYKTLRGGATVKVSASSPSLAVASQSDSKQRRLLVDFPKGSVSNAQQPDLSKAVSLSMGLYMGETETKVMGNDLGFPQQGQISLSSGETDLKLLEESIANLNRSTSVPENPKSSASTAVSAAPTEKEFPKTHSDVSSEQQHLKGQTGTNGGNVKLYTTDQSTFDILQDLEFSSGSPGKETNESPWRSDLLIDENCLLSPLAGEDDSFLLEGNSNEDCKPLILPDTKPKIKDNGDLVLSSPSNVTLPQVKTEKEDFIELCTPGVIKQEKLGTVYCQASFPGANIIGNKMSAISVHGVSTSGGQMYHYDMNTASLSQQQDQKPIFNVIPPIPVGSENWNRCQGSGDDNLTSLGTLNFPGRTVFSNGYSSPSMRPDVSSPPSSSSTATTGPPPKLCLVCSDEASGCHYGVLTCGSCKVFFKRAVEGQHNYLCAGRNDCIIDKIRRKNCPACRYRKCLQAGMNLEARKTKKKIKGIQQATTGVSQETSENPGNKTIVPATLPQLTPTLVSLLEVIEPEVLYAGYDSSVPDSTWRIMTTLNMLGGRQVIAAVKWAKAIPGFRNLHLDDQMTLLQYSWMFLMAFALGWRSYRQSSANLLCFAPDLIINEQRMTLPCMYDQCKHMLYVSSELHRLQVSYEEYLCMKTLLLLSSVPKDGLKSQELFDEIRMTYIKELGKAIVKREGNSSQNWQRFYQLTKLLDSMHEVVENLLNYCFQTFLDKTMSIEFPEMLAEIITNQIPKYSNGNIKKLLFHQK
# [6] = target: Glucocorticoid receptor (Homo sapiens) (UniProt P04150); assay: GR-EFC Redistribution (AID 451; calls by dose curve; note: potency is the fitted concentration of half-maximal effect); conditions: CHO-K1 GR-EFC translocation, beta-gal luminescence, 2 h
# Outline: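 CHO-K1 cells stably expressing nuclear-localized β-gal enzyme acceptor and GR fused C-terminally to the enzyme donor fragment; ligand-driven nuclear translocation restores β-gal by complementation. Compounds titrated up to 46 uM final, 2 h at 37 °C; luminescence read.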
# [7] = target: Mitogen-activated protein kinase 10 (Mus musculus) (UniProt Q61831); assay: JNK3 AlphaScreen Assay (AID 530; active = well fitted curve in either direction with a large enough effect, not every such curve was filed as active;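 note: kinase came from lysate of stimulated human HepG2 cells; signal reports phosphorylation of biotinylated GST-cJun 1-79 at Ser73 with 10 µM ATP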)
# Outline: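 Inhibitors reduce antibody binding to phosphorylated biotin-cJun, lowering AlphaScreen luminescence. Lysates from HepG2 cells pre-activated by IL-1beta plus TNF-alpha supplied JNK3; compounds were titrated.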
# [8] = target: 3',5'-cyclic-AMP phosphodiesterase 4B (Homo sapiens) (UniProt Q07343); assay: qHTS Assay for Inhibitors of PDE-IV (AID 607; active = well fitted activation curve with a large enough effect in the main read-out, with a control signal flat, not every such curve was filed as active)
# Sequence of 3',5'-cyclic-AMP phosphodiesterase 4B (Homo sapiens) (Q07343 whole entry, looked up): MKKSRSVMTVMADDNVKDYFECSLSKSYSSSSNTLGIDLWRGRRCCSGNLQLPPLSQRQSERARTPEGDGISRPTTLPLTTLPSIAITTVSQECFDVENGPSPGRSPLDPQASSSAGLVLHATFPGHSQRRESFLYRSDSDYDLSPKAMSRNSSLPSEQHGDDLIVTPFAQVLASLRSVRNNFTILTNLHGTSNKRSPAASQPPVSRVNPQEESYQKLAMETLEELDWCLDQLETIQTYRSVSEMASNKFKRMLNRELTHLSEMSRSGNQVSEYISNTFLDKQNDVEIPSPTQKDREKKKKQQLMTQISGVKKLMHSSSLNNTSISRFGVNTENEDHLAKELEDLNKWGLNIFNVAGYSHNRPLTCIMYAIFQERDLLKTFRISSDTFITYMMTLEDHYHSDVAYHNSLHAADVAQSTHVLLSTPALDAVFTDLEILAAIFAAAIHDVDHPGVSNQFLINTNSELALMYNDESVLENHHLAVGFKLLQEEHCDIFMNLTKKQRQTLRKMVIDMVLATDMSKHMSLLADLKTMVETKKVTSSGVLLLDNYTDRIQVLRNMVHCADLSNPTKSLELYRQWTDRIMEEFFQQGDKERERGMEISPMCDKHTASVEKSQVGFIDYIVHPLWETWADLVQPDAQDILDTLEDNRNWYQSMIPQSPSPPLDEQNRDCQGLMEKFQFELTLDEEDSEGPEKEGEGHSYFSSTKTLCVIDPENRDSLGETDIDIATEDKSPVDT
# Outline: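 The readout is membrane depolarisation from a cAMP-sensing CNG channel, detected with a potential dye at ex 535/em 590. Cells were HEK293-derived (endogenous PDE-IV) at 1000 cells/well, titrated up to 22.9 uM final.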
# [9] = target: Guanine nucleotide-binding protein G(i) subunit alpha-1 (Homo sapiens) (UniProt P63096); assay: qHTS Assay for Inhibitors of RGS12 GoLoco Motif Activity (Green Fluorophore) (AID 879);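 note: negative values mean loss of peptide binding seen as reduced polarization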
# Sequence of Guanine nucleotide-binding protein G(i) subunit alpha-1 (Homo sapiens) (P63096 whole entry, looked up): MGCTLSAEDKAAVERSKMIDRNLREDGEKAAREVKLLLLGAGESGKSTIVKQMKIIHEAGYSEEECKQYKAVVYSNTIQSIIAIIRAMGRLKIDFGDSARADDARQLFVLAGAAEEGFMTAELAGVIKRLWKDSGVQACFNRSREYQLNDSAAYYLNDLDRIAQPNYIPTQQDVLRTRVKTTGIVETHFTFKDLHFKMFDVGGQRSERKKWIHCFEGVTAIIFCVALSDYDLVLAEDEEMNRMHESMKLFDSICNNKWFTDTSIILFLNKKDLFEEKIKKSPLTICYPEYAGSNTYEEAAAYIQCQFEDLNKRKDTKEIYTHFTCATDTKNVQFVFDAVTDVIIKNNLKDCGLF
# Outline: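 Fluorescence polarization assay: 50 nM Gαi1 with 10 nM FITC-labeled RGS12 GoLoco peptide in 10 mM Tris pH 7.5, 150 mM NaCl, 0.1 mM GDP, 0.05% NP40, 10 min at room temperature with compound.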
# [10] = target: Cytochrome P450 2C9 (Homo sapiens) (UniProt P11712); assay: qHTS Assay for Inhibitors and Substrates of Cytochrome P450 2C9 (AID 883); note: nearly all actives have a fitted effect of over 60% in size
# Sequence of Cytochrome P450 2C9 (Homo sapiens) (P11712 whole entry, looked up): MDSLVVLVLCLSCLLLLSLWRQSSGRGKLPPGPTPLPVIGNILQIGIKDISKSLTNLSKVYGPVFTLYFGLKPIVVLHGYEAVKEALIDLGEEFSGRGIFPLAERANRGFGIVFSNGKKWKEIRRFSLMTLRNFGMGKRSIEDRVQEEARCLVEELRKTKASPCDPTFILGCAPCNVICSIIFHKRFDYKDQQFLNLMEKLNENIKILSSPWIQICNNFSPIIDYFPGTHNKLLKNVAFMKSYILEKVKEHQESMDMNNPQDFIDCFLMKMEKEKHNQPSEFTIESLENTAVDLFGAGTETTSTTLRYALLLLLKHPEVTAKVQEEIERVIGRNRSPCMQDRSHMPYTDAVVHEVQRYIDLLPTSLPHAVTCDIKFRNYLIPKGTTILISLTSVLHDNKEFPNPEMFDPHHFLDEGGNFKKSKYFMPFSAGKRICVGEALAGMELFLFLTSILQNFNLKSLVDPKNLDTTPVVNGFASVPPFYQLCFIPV
# Outline: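 Human CYP2C9 (10nM) hydroxylated Luciferin-H (100uM, at its KM) to luciferin in 25mM KPO4. Compound was preincubated 10 min at 37C, then NADPH regeneration started a 60 min reaction at 37C. Luminescence was read after detection reagent, normalized to 57uM sulphaphenazole.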
# [11] = target: Cytochrome P450 2D6 (Homo sapiens) (UniProt P10635); assay: qHTS Assay for Inhibitors and Substrates of Cytochrome P450 2D6 (AID 891);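 note: luciferin methyl ether substrate demethylated by CYP2D6 with NADPH regeneration; nearly all actives have a fitted effect of over 60% in size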
# Sequence of Cytochrome P450 2D6 (Homo sapiens) (P10635 whole entry, looked up): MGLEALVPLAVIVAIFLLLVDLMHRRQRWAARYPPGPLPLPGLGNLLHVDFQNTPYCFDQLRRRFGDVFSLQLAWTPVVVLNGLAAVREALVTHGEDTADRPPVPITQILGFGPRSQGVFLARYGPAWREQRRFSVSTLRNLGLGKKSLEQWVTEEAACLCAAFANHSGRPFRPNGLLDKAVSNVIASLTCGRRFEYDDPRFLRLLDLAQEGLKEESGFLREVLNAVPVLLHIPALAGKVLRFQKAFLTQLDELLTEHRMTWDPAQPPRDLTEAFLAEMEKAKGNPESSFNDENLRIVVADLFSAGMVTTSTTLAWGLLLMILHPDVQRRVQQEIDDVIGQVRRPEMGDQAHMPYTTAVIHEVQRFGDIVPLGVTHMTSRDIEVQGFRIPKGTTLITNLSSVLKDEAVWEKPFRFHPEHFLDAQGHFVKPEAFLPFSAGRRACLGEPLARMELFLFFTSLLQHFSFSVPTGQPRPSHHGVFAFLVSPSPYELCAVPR
# Outline: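 Human CYP2D6 (5 nM) with 30 uM Luciferin-ME EGE (at Km) in 100 mM KPO4, compound preincubated 10 min, then NADPH regeneration system for 60 min at room temperature. Luciferin read by luminescence; normalized to 1.43 uM quinidine.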
# [12] = target: Cytochrome P450 2C19 (Homo sapiens) (UniProt P33261); assay: qHTS Assay for Inhibitors and Substrates of Cytochrome P450 2C19 (AID 899); note: nearly all actives have a fitted effect of over 60% in size
# Sequence of Cytochrome P450 2C19 (Homo sapiens) (P33261 whole entry, looked up): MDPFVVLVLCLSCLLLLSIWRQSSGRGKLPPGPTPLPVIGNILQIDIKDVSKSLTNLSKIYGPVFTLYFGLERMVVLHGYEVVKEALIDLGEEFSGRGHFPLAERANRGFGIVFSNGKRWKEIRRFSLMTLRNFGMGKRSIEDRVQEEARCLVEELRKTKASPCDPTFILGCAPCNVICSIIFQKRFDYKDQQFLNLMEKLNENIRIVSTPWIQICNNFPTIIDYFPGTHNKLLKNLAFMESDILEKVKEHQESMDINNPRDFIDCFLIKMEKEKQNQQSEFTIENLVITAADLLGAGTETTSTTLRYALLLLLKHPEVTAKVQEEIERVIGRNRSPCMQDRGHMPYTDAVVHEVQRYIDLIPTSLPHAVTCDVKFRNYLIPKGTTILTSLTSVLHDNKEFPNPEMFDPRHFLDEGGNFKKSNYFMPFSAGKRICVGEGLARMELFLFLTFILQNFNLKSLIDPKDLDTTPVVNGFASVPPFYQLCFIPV
# Outline: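 Human CYP2C19 (5nM) with Luciferin-H EGE at 10uM (its KM) in 50mM KPO4 was preincubated with compound for 10 min at 37C. NADPH regeneration started a 60 min 37C reaction. Luciferin was read by luminescence, normalized to 57uM ketoconazole.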
# [13] = Confirmation and Secondary Assay for Modulators of Hemoglobin Beta Chain Splicing at IVS2 654 locus (AID 910)
# Outline: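 HeLa cells stably carrying EGFP interrupted by mutant beta-globin IVS2-654 intron (CMV-driven) were treated with compound for 2 days at 37C; corrected splicing was scored as total peak GFP intensity per well (488 nm excitation, 500-520 nm emission).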
# [14] = qHTS Assay for Identification of Small Molecule Agonists for Thrombopoietin (TPO) Signaling Pathway (AID 917)
# Outline: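 IL-3-dependent murine pro-B Ba/F3 cells, stably transfected with human TPO receptor and GpIIb-promoter luciferase, are incubated 24 hrs at 37 C with test compound and 26 pM TPO; luciferase signal is read after 10 min at room temperature.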
# [15] = Confirmation and Secondary Assay for Modulators of Hemoglobin Beta Chain Splicing at IVS2 705 locus (AID 930);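 note: HeLa cells stably expressing the EGFP-705 splicing reporter; GFP fluorescence per well restored by corrected splicing of the IVS2-705 intron in EGFP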
# Outline: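 Read-out: total peak GFP fluorescence per well (488 nm excitation, 500-520 nm emission) by laser-scanning cytometry. Cells: HeLa EGFP-705 splicing reporter, 2 days compound exposure in Optimem/2% FCS.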
# [16] = target: Muscarinic acetylcholine receptor M1 (Rattus norvegicus) (UniProt P08482); assay: qHTS Assay for Antagonists of Acetylcholine Muscarinic M1 Receptor: Kinetic Measurement of Intracellular Calcium Response (AID 943);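 note: Fluo-4 calcium signal as peak divided by basal fluorescence over 4 min; nearly all actives have a fitted effect of over 75% in size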
# Sequence of Muscarinic acetylcholine receptor M1 (Rattus norvegicus) (P08482 whole entry, looked up): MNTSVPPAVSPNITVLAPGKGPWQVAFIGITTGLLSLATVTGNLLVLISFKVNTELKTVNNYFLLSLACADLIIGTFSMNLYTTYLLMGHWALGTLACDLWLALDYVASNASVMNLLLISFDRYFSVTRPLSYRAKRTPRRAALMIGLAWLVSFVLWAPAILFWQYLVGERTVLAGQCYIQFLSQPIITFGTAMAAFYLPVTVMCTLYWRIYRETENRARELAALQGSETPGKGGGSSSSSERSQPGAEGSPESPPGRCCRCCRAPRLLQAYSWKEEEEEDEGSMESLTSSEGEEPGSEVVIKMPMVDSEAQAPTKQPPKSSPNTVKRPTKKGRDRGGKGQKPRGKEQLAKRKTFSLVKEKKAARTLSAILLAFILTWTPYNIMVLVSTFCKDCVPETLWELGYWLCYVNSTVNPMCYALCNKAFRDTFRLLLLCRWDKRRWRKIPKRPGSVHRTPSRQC
# Outline: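 Rat M1-CHO cells, 2000/well, overnight → Fluo-4 no-wash dye with probenecid, 1 h 37C → compound 10 min, room temp → basal read 6 s → carbachol EC80 (100 nM) → 4 min kinetic read; peak/basal.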
# [17] = target: Muscarinic acetylcholine receptor M1 (Rattus norvegicus) (UniProt P08482); assay: qHTS Assay for Antagonists of Acetylcholine Muscarinic M1 Receptor: Measurement of IP-One Response (AID 944); note: nearly all actives have a fitted effect of over 75% in size
# Outline: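 M1-CHO (rat), 2000 cells/well, overnight recovery; cpd 10 min; carbachol EC80 (200 nM), 30 min, HEPES buffer + 50 mM LiCl pH 7.4; IP-One HTRF, Ex 337, Em 620/665 nm.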
# [18] = target: Pyruvate kinase (Leishmania mexicana) (UniProt Q27686); assay: qHTS Validation Assay for Inhibitors of Leishmania Mexicana Pyruvate Kinase (AID 945)
# Outline: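 Luminescent ATP detection (PKLight) after a 1 h room-temperature reaction of 0.2 nM LmPYK E451W mutant with 0.5 mM PEP and 0.1 mM ADP at pH 7.2. Activity is normalized to DMSO-only control wells.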
# [19] = target: Pyruvate kinase PKM (Homo sapiens) (UniProt P14618); assay: qHTS Assay for Activators of Human Muscle Pyruvate Kinase (AID 954; active = well fitted curve in the direction sought with a large enough effect, not every such curve was filed as active)
# Outline: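 Reaction: 0.1 nM purified PKM2 with 0.5 mM phosphoenolpyruvate and 0.1 mM ADP, room temperature, 1 h. Readout: luciferase-based ATP luminescence after stop reagent. Activators judged against a 0.3 nM enzyme column.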
# [20] = target: Alpha-galactosidase A (Homo sapiens) (UniProt P06280); assay: Counterscreen for Glucocerebrosidase Inhibitors: qHTS Assay for Human alpha-Galactosidase at pH 4.5 (AID 992)
# Sequence of Alpha-galactosidase A (Homo sapiens) (P06280 whole entry, looked up): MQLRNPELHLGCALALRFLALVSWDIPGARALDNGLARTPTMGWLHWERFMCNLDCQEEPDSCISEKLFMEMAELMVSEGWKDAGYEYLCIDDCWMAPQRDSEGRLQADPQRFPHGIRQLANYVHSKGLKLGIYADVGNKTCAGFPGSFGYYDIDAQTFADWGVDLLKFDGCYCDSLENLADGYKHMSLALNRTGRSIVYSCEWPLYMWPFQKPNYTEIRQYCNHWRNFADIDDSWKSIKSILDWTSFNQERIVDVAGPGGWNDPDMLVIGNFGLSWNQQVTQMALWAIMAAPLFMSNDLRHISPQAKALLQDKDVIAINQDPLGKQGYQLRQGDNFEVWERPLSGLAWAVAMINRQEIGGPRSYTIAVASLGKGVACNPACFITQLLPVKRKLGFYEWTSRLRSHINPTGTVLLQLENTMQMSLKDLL
# Outline: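 Concentration-response curves (0.7 nM to 77 uM final) were modeled with the Hill equation to give AC50. Reactions: 2 nM enzyme, 80 uM fluorogenic alpha-galactoside, pH 4.5 citric acid buffer, 20 min, room temperature.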
# [21] = target: alpha-glucosidase (Oryza sativa, rice) (UniProt Q653V4); assay: Counterscreen for Glucocerebrosidase Inhibitors: qHTS Assay for Rice alpha-Glucosidase at pH 5.0 (AID 997)
# Outline: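 Rice alpha-glucosidase (4 nM final) with 400 uM 4-methylumbelliferyl-alpha-D-glucopyranoside in citrate buffer pH 5.0, 20 min at room temperature, stopped at pH 10; fluorescence 365/440 nm, compounds 0.7 nM–77 uM, AC50 from Hill fits.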
# [22] = qHTS Assay for Lipid Storage Modulators (AID 1519; calls by dose curve); conditions: Drosophila S3 cells, BODIPY lipid droplet/cell ratio, laser cytometry, cells loaded with oleic acid
# Outline: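 Cells seeded at 5,000 per well were treated with compounds over a concentration series and loaded with oleic acid (400 uM, as added). Lipid droplet fluorescence (488 nm excitation, 500-530 nm channel) was read by laser-scanning cytometry and normalized to 20 uM Triacsin C.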
# [23] = target: DNA dC->dU-editing enzyme APOBEC-3G (Homo sapiens) (UniProt Q9HC16); assay: qHTS for inhibitors of Vif-A3G interactions: Validation (AID 588379)
# Outline: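 HeLa cells stably expressing Vif and A3G-eYFP, 700 cells/well, incubated overnight at 37 deg C, then exposed to compound overnight at 37 deg C. Inhibition of Vif-mediated degradation read as increased yellow fluorescence (Ex 488/Em 500-530) by laser-scanning cytometry.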
# [24] = test system: Zika virus NS2B-NS3 protease; assay: Primary screen GU AMC qHTS for Zika virus inhibitors (AID 1347154); note: nearly all actives have a fitted effect of over 70% in size
# Outline: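 Unlinked Zika NS2B hydrophilic domain/NS3 protease domain noncovalent complex (25 nM final) in 10 mM Tris-HCl pH 8.0, 0.01% Tween 20, with AMC peptide substrate. Fluorescence (ex 340, em 450 nm) change over 15 min, room temperature; percent inhibition fitted to 4-parameter Hill equation.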
# [25] = Primary qHTS for small molecule stabilizers of the endoplasmic reticulum resident proteome: Secreted ER Calcium Modulated Protein (SERCaMP) assay (AID 1508630)
# Outline: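 GLuc-SERCaMP-expressing SH-SY5Y cells, pretreated 16 h with compound, are challenged with thapsigargin to empty ER calcium stores; after 4 h, coelenterazine is added directly to the medium and luminescence is imaged.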
structure (smiles),measurement,setting,value
O=C(O)[C@H]1CCCNC1,"activity change, negative = inhibition",[1],5.2% (inactive)
same,Potency,[2],inactive
same,"activity change, negative = inhibition",[3],2.68% (inactive)
same,"activity, negative = inhibition",[4],-8.68% (inactive)
same,Potency,[5],> 46 µM (inactive)
same,Potency,[6],> 46 µM (inactive)
same,Potency,[7],inactive
same,Potency,[8],inactive
same,outcome,[9],inactive
same,Potency,[10],inactive
same,Potency,[11],inactive
same,Potency,[12],inactive
same,outcome,[13],inactive
same,Potency,[14],inactive
same,outcome,[15],inactive
same,Potency,[16],inactive
same,Potency,[17],inactive
same,Potency,[18],inactive
same,outcome,[19],inactive
same,outcome,[20],inactive
same,outcome,[21],inactive
same,"activity change, negative = inhibition",[22]; at 57.5 µM (top of the series),-2.39% (inactive)
same,max response,[22]; measured here: cell count channel max response,-0.0867%
same,max response,[22]; measured here: lipid channel max response,-1.72%
same,Potency,[23],inactive
same,Potency,[24],inactive
same,Potency,[25],inactive
